Tests used:
Conditions in all cases: 60 µM; 5 days; temperature: 20 °C
Meloidogyne hapla J2 = experiment: proportion of mobile M. hapla J2 relative to DMSO control (fraction of DMSO control); higher = more viable, less nematicidal, active = 0.7 or less
In short: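 Two biological replicates were run and averaged, each on 96-well plates in which about 25 M. hapla J2 sat in distilled water per well. Compound was pinned in to give 60 µM final and 0.6% v/v DMSO, and the sealed plates were shaken at 200 rpm and 20 °C for 5 days before 2 µL 1 M NaOH was added. Mobility was scored microscopically and divided by the mean from the plate's DMSO-only wells, of which there were eight.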

[1] = system: Caenorhabditis elegans dauer (daf-2(e1370)); experiment: proportion of mobile C. elegans dauer larvae relative to DMSO control (fraction of DMSO control); higher = more viable, less nematicidal, active = 0.63 or less; extreme values may be limits of the assay
In short: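 Synchronized C. elegans larvae were kept for 48 h at 25 °C on MYOB plates seeded with E. coli OP50 to induce dauer formation, and roughly 20 dauers were transferred into each well of a 96-well plate containing liquid NGM. Compound was pinned in to a final concentration of 60 µM with 0.6% v/v DMSO, and the sealed plates were shaken at 200 rpm for 5 days at 20 °C. The fraction of mobile worms was scored under a dissection microscope against DMSO-only wells and averaged across two biological replicates.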

Ditylenchus dipsaci = experiment: proportion of mobile D. dipsaci (mixed stage) relative to DMSO control (fraction of DMSO control); higher = more viable, less nematicidal, active = 0.86 or less; extreme values may be limits of the assay
In short: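 The worms, D. dipsaci raised on pea plants in Gamborg B-5 agar, were recovered through a filter funnel into water. Each well of a 96-well plate then held about 20 of them in distilled water plus pinned compound at 60 µM final (0.6% v/v DMSO), and the sealed plates were shaken at 200 rpm at 20 °C for 5 days. Following addition of 2 µL 1 M NaOH, mobile worms were counted by microscopy, and mobility was expressed against DMSO controls as the average of two biological replicates.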

Cc1cccc(-c2nnc(SCC(=O)Nc3ccccc3F)o2)c1
inactive: proportion of mobile M. hapla J2 (Meloidogyne hapla J2) 0.753 | proportion of mobile C. elegans dauer larvae [1] 1 | proportion of mobile D. dipsaci (Ditylenchus dipsaci) 1

Cc1ccc(C)c(OCc2nc(-c3cccnc3)no2)c1
inactive: proportion of mobile M. hapla J2 (Meloidogyne hapla J2) 1.04 | proportion of mobile C. elegans dauer larvae [1] 1 | proportion of mobile D. dipsaci (Ditylenchus dipsaci) 1

COc1cccc(-c2noc(-c3cccc(F)c3)n2)c1
inactive: proportion of mobile M. hapla J2 (Meloidogyne hapla J2) 1.01 | proportion of mobile C. elegans dauer larvae [1] 1 | proportion of mobile D. dipsaci (Ditylenchus dipsaci) 1

COc1nc(-c2ccccc2)ccc1-c1noc(C(C)C)n1
inactive: proportion of mobile M. hapla J2 (Meloidogyne hapla J2) 0.776 | proportion of mobile C. elegans dauer larvae [1] 1 | proportion of mobile D. dipsaci (Ditylenchus dipsaci) 1

O=C(CSc1nnc(-c2cccc(Cl)c2)o1)Nc1nccs1
inactive: proportion of mobile M. hapla J2 (Meloidogyne hapla J2) 0.894 | proportion of mobile C. elegans dauer larvae [1] 1 | proportion of mobile D. dipsaci (Ditylenchus dipsaci) 1

COc1ccc(-c2noc(C34CC5CC(CC(C5)C3)C4)n2)cc1
inactive: proportion of mobile M. hapla J2 (Meloidogyne hapla J2) 1.04 | proportion of mobile C. elegans dauer larvae [1] 1 | proportion of mobile D. dipsaci (Ditylenchus dipsaci) 1

CN(C)C(=O)c1ccccc1-c1nc(-c2ccccc2Cl)no1
inactive: proportion of mobile M. hapla J2 (Meloidogyne hapla J2) 0.882 | proportion of mobile C. elegans dauer larvae [1] 1 | proportion of mobile D. dipsaci (Ditylenchus dipsaci) 1

Cc1ccc(OCc2nc(-c3ccc(Cl)cc3)no2)cc1C
inactive: proportion of mobile M. hapla J2 (Meloidogyne hapla J2) 1.05 | proportion of mobile C. elegans dauer larvae [1] 1 | proportion of mobile D. dipsaci (Ditylenchus dipsaci) 1

Cc1ccc(OCc2nc(-c3ccc4c(c3)OCO4)no2)cc1C
inactive: proportion of mobile M. hapla J2 (Meloidogyne hapla J2) 1.04 | proportion of mobile C. elegans dauer larvae [1] 1 | proportion of mobile D. dipsaci (Ditylenchus dipsaci) 1

Fc1ccc(-c2nc(-c3ccc(Cl)cc3)no2)cc1
inactive: proportion of mobile M. hapla J2 (Meloidogyne hapla J2) 0.919 | proportion of mobile C. elegans dauer larvae [1] 1 | proportion of mobile D. dipsaci (Ditylenchus dipsaci) 1

COc1ccc(-c2nnc(SCc3ccccc3C)o2)cc1
inactive: proportion of mobile M. hapla J2 (Meloidogyne hapla J2) 0.942 | proportion of mobile C. elegans dauer larvae [1] 1 | proportion of mobile D. dipsaci (Ditylenchus dipsaci) 1

Brc1ccccc1-c1nc(-c2ccccc2)no1
inactive: proportion of mobile M. hapla J2 (Meloidogyne hapla J2) 1.04 | proportion of mobile C. elegans dauer larvae [1] 0.676 | proportion of mobile D. dipsaci (Ditylenchus dipsaci) 1

Source: the supplement of paper PMC11219838
